Data as given in PubChem BioAssay (NCATS).
Records with an inconclusive call do not appear. The source made the active and inactive calls. Unless noted, the call rests on the fitted dose curve; in most records, active means well fitted curve in the direction sought with a large enough effect; inconclusive means small, poorly fitted or top-dose-only effect, or another doubt; inactive means no such curve, though single readings can be large; an effect the other way counts as inactive or inconclusive.

Key:
[1] = target: Lysosomal acid glucosylceramidase (Homo sapiens) (UniProt P04062); experiment: Glucocerebrosidase-p2 (AID 348; in the data active means potency below about 10 µM; further: potency means the concentration at half of the fitted maximal effect); conditions: purified GBA, blue fluorogenic substrate, 40 min
Chain of Lysosomal acid glucosylceramidase (Homo sapiens) (P04062 whole entry, looked up): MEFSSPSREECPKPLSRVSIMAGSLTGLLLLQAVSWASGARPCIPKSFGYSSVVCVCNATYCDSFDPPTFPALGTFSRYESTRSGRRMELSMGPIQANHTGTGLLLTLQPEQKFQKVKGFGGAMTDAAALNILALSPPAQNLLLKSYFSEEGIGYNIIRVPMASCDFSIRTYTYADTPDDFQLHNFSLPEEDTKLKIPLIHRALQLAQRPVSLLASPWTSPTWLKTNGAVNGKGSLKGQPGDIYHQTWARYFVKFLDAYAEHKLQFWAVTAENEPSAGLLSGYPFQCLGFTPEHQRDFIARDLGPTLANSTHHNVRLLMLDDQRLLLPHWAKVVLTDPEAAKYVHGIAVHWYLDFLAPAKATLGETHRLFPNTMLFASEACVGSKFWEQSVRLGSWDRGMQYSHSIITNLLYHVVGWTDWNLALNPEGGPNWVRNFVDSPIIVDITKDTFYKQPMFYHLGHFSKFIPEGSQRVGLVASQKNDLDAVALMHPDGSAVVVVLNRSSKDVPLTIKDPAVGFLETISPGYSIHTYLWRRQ
Outline: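 Normal human glucocerebrosidase (0.2 nM) with blue fluorogenic substrate (80 uM final) in citrate/phosphate pH 5.9 with 10mM sodium taurocholate, 0.01% tween-20; 40 min RT, NaOH/glycine stop; fluorescence Ex 365/Em 440; AC50 from a titration from 0.6 nM upwards.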

[2] = AP1 Signaling Pathway (AID 357; active means well fitted curve in either direction with a large enough effect, not every such curve was filed as active;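 further: ME-180 reporter cells stimulated with EGF at its EC50 level; on the % scale 0 is the no-effect control and ±100 the full control effect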)
Outline: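 Titration-series screen for positive or negative modulators of EC50 EGF-induced signaling in ME-180 cells carrying an AP-1-driven beta-lactamase reporter. After 5 hours at 37 degrees Celsius, CCF4 460nm/530nm emission ratio gave %Activity; AC50 values derived.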

[3] = target: Cytochrome P450 1A2 (Homo sapiens) (UniProt P05177); experiment: p450-cyp1a2 (AID 410; calls by dose curve;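 further: -100% = full effect of reference inhibitor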)
Chain of Cytochrome P450 1A2 (Homo sapiens) (P05177 whole entry, looked up): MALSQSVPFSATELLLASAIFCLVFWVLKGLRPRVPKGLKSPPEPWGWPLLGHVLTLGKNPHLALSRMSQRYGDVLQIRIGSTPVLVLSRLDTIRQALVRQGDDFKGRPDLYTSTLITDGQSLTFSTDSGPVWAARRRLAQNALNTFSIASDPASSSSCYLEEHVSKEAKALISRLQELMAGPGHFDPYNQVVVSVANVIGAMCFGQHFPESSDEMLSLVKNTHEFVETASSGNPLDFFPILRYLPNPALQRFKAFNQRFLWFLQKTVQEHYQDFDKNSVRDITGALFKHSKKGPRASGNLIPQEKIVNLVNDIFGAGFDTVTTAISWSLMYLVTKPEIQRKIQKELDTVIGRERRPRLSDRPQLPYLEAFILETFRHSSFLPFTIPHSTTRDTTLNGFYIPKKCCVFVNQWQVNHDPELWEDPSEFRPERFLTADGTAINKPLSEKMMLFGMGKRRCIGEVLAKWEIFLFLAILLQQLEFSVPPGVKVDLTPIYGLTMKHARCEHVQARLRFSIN
Outline: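 Read-out is luminescence from luciferin produced by CYP1A2 demethylation of Luciferin-ME (100uM, at Km). Detection reagent stopped the 60 min NADPH-dependent reaction; signals were normalized to 57 uM furafylline.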

[4] = NFAT Signaling Pathway (AID 444; active means well fitted curve in either direction with a large enough effect, not every such curve was filed as active;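 further: carbachol stimulus at about its EC50 of 1 µM final; on the % scale 0 is the no-effect control and ±100 the full control effect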); conditions: Jurkat NFAT-bla M1, carbachol, beta-lactamase ratio, 5 h; at 17.2 µM (top of the series) unless noted
Outline: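 Read-out: CCF4 FRET ratio (460 nm/530 nm) after 1 h RT dye loading, used for %activity and AC50 from titration series. Cells: Jurkat NFAT-β-lactamase/M1 line, treated with compound plus 1 uM carbachol for 5 h, 37 °C.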

[5] = Stat Signaling Pathway (AID 446; active means well fitted curve in either direction with a large enough effect, not every such curve was filed as active;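 further: ME-180 cervical cancer cells given 40 pM IL-6 alongside compound; SIE-controlled beta-lactamase reporter measured as 460/530 nm FRET emission ratio; on the % scale 0 is the no-effect control and ±100 the full control effect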)
Outline: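 Compound effects on IL-6-induced STAT reporter activity were measured in ME-180 cells. After overnight culture, cells were co-treated with 40 pM IL-6 for 5 hrs before beta-lactamase substrate loading at room temperature.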

[6] = target: Glucocorticoid receptor (Homo sapiens) (UniProt P04150); experiment: GR-EFC Redistribution (AID 451; calls by dose curve; further: potency means the concentration at half of the fitted maximal effect); conditions: CHO-K1 GR-EFC translocation, beta-gal luminescence, 2 h
Chain of Glucocorticoid receptor (Homo sapiens) (P04150 whole entry, looked up, the tested form may be a part): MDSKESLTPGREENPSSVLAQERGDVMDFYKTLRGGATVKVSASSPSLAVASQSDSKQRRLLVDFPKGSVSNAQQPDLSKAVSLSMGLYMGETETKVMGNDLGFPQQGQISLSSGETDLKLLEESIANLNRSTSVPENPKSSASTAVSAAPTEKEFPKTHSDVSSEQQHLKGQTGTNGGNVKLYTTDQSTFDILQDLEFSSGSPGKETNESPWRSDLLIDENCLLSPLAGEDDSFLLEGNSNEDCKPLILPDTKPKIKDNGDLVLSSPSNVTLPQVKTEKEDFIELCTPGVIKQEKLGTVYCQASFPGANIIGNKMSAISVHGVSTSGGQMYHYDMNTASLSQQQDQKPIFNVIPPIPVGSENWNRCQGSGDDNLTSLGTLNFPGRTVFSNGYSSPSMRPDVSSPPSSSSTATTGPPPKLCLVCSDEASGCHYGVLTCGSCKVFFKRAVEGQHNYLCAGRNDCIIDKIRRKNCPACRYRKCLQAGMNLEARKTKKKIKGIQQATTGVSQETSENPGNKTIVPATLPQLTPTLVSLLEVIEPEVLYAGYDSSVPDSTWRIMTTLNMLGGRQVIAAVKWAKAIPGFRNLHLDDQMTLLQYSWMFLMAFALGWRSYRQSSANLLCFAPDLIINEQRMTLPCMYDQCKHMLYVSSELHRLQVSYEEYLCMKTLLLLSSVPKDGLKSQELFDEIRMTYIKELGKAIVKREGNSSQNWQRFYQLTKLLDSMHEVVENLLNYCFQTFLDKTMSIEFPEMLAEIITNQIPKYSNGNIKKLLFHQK
Outline: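 Translocation of GR-ED fusion to nuclear EA restores b-gal, read by luminescence after 1 h room-temperature detection. Engineered CHO-K1 biosensor cells, 1,000/well, exposed 2 h at 37 C to titrations up to 46 uM final.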

[7] = target: Mitogen-activated protein kinase 10 (Mus musculus) (UniProt Q61831); experiment: JNK3 AlphaScreen Assay (AID 530; active means well fitted curve in either direction with a large enough effect, not every such curve was filed as active;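 further: kinase came from lysate of stimulated human HepG2 cells; signal reports phosphorylation of biotinylated GST-cJun 1-79 at Ser73 with 10 µM ATP; on the % scale 0 is the no-effect control and ±100 the full control effect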)
Outline: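 Kinase buffer: 20 mM Tris-HCl pH 7.6, 10 mM MgCl2, 1 mM DTT, 0.1 mM Na3VO4, 0.01% Tween-20; ATP 10 uM. Substrate biotin-GST-cJun(1-79), enzyme from activated HepG2 lysates. Detection by Ser73 phospho-antibody AlphaScreen.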

[8] = target: 3',5'-cyclic-AMP phosphodiesterase 4B (Homo sapiens) (UniProt Q07343); experiment: qHTS Assay for Inhibitors of PDE-IV (AID 607; active means well fitted activation curve with a large enough effect in the main read-out, with a control signal flat, not every such curve was filed as active; further: % of control where 0% means no effect)
Chain of 3',5'-cyclic-AMP phosphodiesterase 4B (Homo sapiens) (Q07343 whole entry, looked up): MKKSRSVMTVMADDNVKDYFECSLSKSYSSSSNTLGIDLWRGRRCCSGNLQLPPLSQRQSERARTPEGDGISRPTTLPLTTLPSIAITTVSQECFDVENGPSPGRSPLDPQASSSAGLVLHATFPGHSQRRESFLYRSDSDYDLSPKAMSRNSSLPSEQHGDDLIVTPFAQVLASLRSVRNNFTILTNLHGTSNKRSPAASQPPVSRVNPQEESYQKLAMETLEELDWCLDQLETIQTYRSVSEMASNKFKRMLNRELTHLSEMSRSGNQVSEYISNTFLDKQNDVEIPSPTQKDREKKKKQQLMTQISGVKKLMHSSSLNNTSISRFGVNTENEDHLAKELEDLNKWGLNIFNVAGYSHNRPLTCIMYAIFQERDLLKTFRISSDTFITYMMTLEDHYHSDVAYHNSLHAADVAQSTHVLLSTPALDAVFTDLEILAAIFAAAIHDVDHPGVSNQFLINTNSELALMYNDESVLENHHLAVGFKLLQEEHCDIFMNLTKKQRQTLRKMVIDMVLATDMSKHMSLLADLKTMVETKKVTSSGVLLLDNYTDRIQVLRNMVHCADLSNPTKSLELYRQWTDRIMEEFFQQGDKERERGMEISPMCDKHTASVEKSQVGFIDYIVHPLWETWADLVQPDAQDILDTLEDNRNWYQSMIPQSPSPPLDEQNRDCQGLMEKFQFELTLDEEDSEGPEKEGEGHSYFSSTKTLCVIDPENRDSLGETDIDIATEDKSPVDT
Outline: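 ACTOne HEK293 cells carry a modified cAMP-gated CNG channel and express endogenous PDE4; plated 1000 cells/well, compounds up to 22.9 uM final. Membrane-potential dye fluorescence (ex 535/em 590) was read; parental cells received 10 uM forskolin + 100 uM RO 20-1724.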

[9] = target: ATP-dependent 6-phosphofructokinase (Trypanosoma brucei brucei) (UniProt O15648); experiment: qHTS Assay to Find Inhibitors of T. brucei phosphofructokinase: hit validation (AID 492961)
Chain of ATP-dependent 6-phosphofructokinase (Trypanosoma brucei brucei) (O15648 whole entry, looked up): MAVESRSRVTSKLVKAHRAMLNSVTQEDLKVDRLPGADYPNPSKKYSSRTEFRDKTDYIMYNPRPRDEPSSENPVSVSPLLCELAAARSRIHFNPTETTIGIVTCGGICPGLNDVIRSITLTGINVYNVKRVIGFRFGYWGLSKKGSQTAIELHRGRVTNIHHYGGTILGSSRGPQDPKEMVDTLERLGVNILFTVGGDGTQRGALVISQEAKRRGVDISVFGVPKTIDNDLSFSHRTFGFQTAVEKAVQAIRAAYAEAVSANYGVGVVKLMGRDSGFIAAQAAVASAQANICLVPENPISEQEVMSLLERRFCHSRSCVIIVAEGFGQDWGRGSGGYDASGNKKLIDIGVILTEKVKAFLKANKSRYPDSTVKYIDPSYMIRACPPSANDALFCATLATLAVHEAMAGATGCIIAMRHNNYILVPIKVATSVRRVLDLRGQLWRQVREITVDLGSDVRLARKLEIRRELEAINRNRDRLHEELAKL
Outline: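 ADP-Glo luminescence read-out of ADP formed by 1.25 nM PFK from 0.1 mM ATP and 0.5 mM F6P (TEA pH 8.0, 45 min, RT). Compounds titrated; activity normalized to no-enzyme and full-enzyme controls.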

[10] = target: Ubiquitin carboxyl-terminal hydrolase 1 (Homo sapiens) (UniProt O94782); experiment: Inhibitors of USP1/UAF1: Pilot qHTS (AID 504865);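 further: rhodamine fluorescence freed from ubiquitin-rhodamine substrate followed over time; top concentration of the series differs between compounds; on the % scale 0 is the no-effect control and ±100 the full control effect; nearly all actives have a fitted effect of over 35% in size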
Outline: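 In 50mM HEPES pH 7.8 containing 0.5mM EDTA, 1mM TCEP, 0.1 mg/ml BSA and 0.01% Tween-20, 1nM USP1/UAF1 is exposed to compound for 15 min, then Ub-Rho (150nM final) is added and fluorescence is read over time.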

[11] = target: Luciferin 4-monooxygenase (Photinus pyralis) (UniProt P08659); experiment: Biochemical firefly luciferase enzyme assay for NPC (AID 624030);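 further: purified P. pyralis luciferase at 10 nM with luciferin and ATP substrate; 0% = DMSO and -100% = full luciferase inhibition by PTC124 control; nearly all actives have a fitted effect of over 70% in size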
Chain of Luciferin 4-monooxygenase (Photinus pyralis) (P08659 whole entry, looked up): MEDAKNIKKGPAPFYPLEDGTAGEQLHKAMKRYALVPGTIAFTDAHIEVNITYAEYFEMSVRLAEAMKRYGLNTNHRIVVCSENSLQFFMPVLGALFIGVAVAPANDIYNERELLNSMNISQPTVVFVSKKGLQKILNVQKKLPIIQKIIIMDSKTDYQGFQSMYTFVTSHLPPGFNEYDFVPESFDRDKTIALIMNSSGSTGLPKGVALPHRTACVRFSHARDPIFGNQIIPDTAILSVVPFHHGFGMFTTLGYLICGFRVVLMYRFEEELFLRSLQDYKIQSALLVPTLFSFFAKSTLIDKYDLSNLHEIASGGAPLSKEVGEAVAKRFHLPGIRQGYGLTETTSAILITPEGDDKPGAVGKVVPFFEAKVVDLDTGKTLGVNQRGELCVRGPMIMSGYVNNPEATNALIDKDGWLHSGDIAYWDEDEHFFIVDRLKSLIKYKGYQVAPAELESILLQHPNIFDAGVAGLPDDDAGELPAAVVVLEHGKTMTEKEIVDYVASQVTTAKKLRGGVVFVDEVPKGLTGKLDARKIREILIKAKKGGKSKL
Outline: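 Direct inhibition of firefly luciferase enzyme (10 nM final, 50 mM Tris Acetate) assessed by luminescence within 5 minutes. Percent activity scaled between DMSO and PTC124 positive control, with concentration-effect curves classified by fit quality and response.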

[12] = S16 Schwann cell viability assay (CellTiter-Glo assay) (AID 624031);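 further: native untransfected S16 rat Schwann cells; cellular ATP luminescence as a viability measure; plate controls were DMSO-treated cells for no effect and cell-free wells for full effect; nearly all actives have a fitted effect of over 70% in size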
Outline: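 Following overnight culture in 10% FBS DMEM, parental S16 rat Schwann cells are dosed for 24 h at 37 °C. Viability is read as CellTiter-Glo luminescence and expressed as % activity relative to DMSO (0%) and no-cell wells.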

[13] = S16 Schwann cell PMP22 intronic element firefly luciferase assay (AID 624032);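 further: plate controls were DMSO for no effect and PTC124 positive control mean for full effect; nearly all actives have a fitted effect of over 30% in size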
Outline: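 Luciferase reporter of PMP22 intronic-element expression in stably transfected S16 rat Schwann cells, read by ONE-Glo luminescence after 24 h compound exposure at 37 C. Activity scaled between DMSO (0%) and positive-control PTC124; concentration-effect curves quality-classified.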

[14] = target: Cytochrome P450 2D6 (Homo sapiens) (UniProt P10635); experiment: Cytochrome P450 family 2 subfamily D member 6 (CYP2D6) small molecule antagonists: luciferase biochemical (cell-free) qHTS assay (AID 1645840; active means well fitted curve in the direction sought with a large enough effect in the repeat runs; an effect the other way counts as inactive or inconclusive; further: on the % scale 0 is the no-effect control and ±100 the full control effect; nearly all actives have a fitted effect of over 55% in size)
Chain of Cytochrome P450 2D6 (Homo sapiens) (P10635 whole entry, looked up): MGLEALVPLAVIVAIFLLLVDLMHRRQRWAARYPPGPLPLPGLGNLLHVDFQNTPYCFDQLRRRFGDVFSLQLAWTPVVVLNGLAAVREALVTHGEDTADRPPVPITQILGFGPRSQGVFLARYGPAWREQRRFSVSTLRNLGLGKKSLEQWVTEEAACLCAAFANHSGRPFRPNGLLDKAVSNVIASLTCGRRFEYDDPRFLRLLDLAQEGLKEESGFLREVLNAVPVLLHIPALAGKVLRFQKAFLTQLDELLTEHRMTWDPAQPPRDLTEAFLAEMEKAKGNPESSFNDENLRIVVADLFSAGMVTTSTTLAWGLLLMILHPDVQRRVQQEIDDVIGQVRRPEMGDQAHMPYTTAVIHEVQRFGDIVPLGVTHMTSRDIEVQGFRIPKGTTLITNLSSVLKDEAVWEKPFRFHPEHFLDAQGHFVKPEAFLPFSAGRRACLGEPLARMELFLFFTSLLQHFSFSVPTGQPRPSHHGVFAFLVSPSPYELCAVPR
Outline: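 P450-Glo CYP2D6 system: proluciferin substrate converted by enzyme to luciferin, read by luminescence proportional to activity. Enzyme-substrate mix with compound 10 min at room temperature, then NADPH regeneration 1 h before detection reagent.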

[15] = target: Cytochrome P450 2C9 (Homo sapiens) (UniProt P11712); experiment: Cytochrome P450 family 2 subfamily C member 9 (CYP2C9) small molecule antagonists: luciferase biochemical (cell-free) qHTS assay (AID 1645842; active means well fitted curve in the direction sought with a large enough effect in the repeat runs; an effect the other way counts as inactive or inconclusive; further: on the % scale 0 is the no-effect control and ±100 the full control effect; nearly all actives have a fitted effect of over 55% in size)
Chain of Cytochrome P450 2C9 (Homo sapiens) (P11712 whole entry, looked up): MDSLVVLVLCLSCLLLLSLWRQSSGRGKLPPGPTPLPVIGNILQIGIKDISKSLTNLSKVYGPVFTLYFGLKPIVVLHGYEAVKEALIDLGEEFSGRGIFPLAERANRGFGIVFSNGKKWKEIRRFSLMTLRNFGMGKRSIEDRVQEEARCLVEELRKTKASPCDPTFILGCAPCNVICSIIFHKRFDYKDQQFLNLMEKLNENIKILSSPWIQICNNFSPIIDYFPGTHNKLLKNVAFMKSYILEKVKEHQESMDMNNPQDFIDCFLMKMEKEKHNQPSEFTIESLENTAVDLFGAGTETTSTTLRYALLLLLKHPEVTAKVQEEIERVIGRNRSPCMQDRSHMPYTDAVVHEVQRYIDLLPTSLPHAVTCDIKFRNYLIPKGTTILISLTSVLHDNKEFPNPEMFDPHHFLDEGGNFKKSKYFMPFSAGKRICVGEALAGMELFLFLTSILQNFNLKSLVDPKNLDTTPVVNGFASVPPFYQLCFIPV
Outline: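 P450-Glo CYP2C9 system: proluciferin substrate with enzyme in mix containing 0.4% BSA, 10 min at room temperature, then NADPH regeneration solution added and incubated 1 h at 37C. Detection reagent stopped reaction; luminescence read after 20 min as RLU.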

[16] = target: Glutathione peroxidase 1 (Homo sapiens) (UniProt P07203); experiment: Primary qHTS Assay for Inhibitors of Recombinant Selenoprotein Glutathione Peroxidase 1 (GPX1) (AID 1845191); further: on the % scale 0 is the no-effect control and ±100 the full control effect; nearly all actives have a fitted effect of over 65% in size
Chain of Glutathione peroxidase 1 (Homo sapiens) (P07203 whole entry, looked up): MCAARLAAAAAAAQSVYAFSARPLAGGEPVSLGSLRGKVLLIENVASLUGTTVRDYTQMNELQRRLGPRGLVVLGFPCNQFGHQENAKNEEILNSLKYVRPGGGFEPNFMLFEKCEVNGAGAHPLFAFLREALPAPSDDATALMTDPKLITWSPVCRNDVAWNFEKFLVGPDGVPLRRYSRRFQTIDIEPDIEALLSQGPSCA
Outline: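 NADPH consumption tracked by fluorescence at 340/450 nm between t=0 and t=15 min, room temperature. Final mix: 10 nM GPX1, 100 nM glutathione reductase, 1 mM GSH, 0.5 mM NADPH, 0.5 mM cumene hydroperoxide, 0.01% BSA; 30 min compound–enzyme preincubation.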

[17] = target: Phospholipid hydroperoxide glutathione peroxidase GPX4 (Homo sapiens) (UniProt P36969); experiment: Primary qHTS Assay for Inhibitors of Recombinant Selenoprotein Glutathione Peroxidase 4 (GPX4) (AID 1845192); further: nearly all actives have a fitted effect of over 65% in size
Chain of Phospholipid hydroperoxide glutathione peroxidase GPX4 (Homo sapiens) (P36969 whole entry, looked up): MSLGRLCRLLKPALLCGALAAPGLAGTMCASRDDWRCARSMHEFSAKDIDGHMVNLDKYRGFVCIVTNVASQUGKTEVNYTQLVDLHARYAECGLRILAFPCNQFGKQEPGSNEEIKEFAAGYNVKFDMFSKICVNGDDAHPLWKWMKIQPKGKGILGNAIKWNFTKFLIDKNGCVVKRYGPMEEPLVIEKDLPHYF
Outline: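 NADPH consumption followed by fluorescence at 340/450 nm, t=0 and after 15 min at room temperature. Reaction started with cumene hydroperoxide (0.5 mM final) after 30 min compound–GPX4 preincubation; final 200 nM GPX4, 100 nM GR, 1 mM GSH, 0.5 mM NADPH.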

[18] = qHTS profiling for inhibitors of Plasmodium falciparum proliferation (AID 504749);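 further: 0% = DMSO vehicle and full inhibition = artemisinin control; nearly all actives have a fitted effect of over 60% in size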; conditions: P. falciparum in erythrocytes, SYBR Green DNA, 72 h, at 28.7 µM (top of the series)
Outline: (§1)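 In a 72 h erythrocytic culture (37 C, humidified, 5% CO2) at 2.5% hematocrit and 0.3% starting parasitemia, compounds were tested; SYBR Green I in detergent lysis buffer stained parasite DNA overnight.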

3D7 = experiment: as above; conditions: P. falciparum in erythrocytes, SYBR Green DNA, 72 h; series mostly up to 12.8 µM
Outline: as §1

7G8 = experiment: as above; conditions: P. falciparum in erythrocytes, SYBR Green DNA, 72 h; series mostly up to 12.8 µM
Outline: as §1

AA1029 = experiment: as above; conditions: P. falciparum in erythrocytes, SYBR Green DNA, 72 h; series mostly up to 12.8 µM
Outline: as §1

AS120 = experiment: as above; conditions: P. falciparum in erythrocytes, SYBR Green DNA, 72 h; series mostly up to 12.8 µM
Outline: as §1

ATS189 = experiment: as above; conditions: P. falciparum in erythrocytes, SYBR Green DNA, 72 h; series mostly up to 12.8 µM
Outline: as §1

ATS95 = experiment: as above; conditions: P. falciparum in erythrocytes, SYBR Green DNA, 72 h; series mostly up to 12.8 µM
Outline: as §1

C2A = experiment: as above; conditions: P. falciparum in erythrocytes, SYBR Green DNA, 72 h; series mostly up to 12.8 µM
Outline: as §1

CP185 = experiment: as above; conditions: P. falciparum in erythrocytes, SYBR Green DNA, 72 h; series mostly up to 12.8 µM
Outline: as §1

CP191 = experiment: as above; conditions: P. falciparum in erythrocytes, SYBR Green DNA, 72 h; series mostly up to 12.8 µM
Outline: as §1

CP192 = experiment: as above; conditions: P. falciparum in erythrocytes, SYBR Green DNA, 72 h; series mostly up to 12.8 µM
Outline: as §1

CP194 = experiment: as above; conditions: P. falciparum in erythrocytes, SYBR Green DNA, 72 h; series mostly up to 12.8 µM
Outline: as §1

CP201 = experiment: as above; conditions: P. falciparum in erythrocytes, SYBR Green DNA, 72 h; series mostly up to 12.8 µM
Outline: as §1

CP203 = experiment: as above; conditions: P. falciparum in erythrocytes, SYBR Green DNA, 72 h; series mostly up to 12.8 µM
Outline: as §1

CP211 = experiment: as above; conditions: P. falciparum in erythrocytes, SYBR Green DNA, 72 h; series mostly up to 12.8 µM
Outline: as §1

CP215 = experiment: as above; conditions: P. falciparum in erythrocytes, SYBR Green DNA, 72 h; series mostly up to 12.8 µM
Outline: as §1

CP217 = experiment: as above; conditions: P. falciparum in erythrocytes, SYBR Green DNA, 72 h; series mostly up to 12.8 µM
Outline: as §1

CP237 = experiment: as above; conditions: P. falciparum in erythrocytes, SYBR Green DNA, 72 h; series mostly up to 12.8 µM
Outline: as §1

CP238 = experiment: as above; conditions: P. falciparum in erythrocytes, SYBR Green DNA, 72 h; series mostly up to 12.8 µM
Outline: as §1

CP247 = experiment: as above; conditions: P. falciparum in erythrocytes, SYBR Green DNA, 72 h; series mostly up to 12.8 µM
Outline: as §1

CP250 = experiment: as above; conditions: P. falciparum in erythrocytes, SYBR Green DNA, 72 h; series mostly up to 12.8 µM
Outline: as §1

O=C(O)[C@@H]1CCCN1
inactive: Potency [1] > 11.4 µM | outcome [2] | Potency [3] | activity change, negative = inhibition [4] -2.98% [at 7.69 µM] | outcome [5] | Potency [6] > 9.22 µM | Potency [7] | outcome [8] | outcome [9] | Potency [10] | Potency [11] | outcome [12] | Potency [13] | Potency [14] | Potency [15] | Potency [16] | Potency [17] | activity, negative = inhibition ([18]; parasite line A) 3.04% | activity, negative = inhibition ([18]; parasite line B) -1.27% | Potency (3D7) | Potency (7G8) | Potency (AA1029) | Potency (AS120) | Potency (ATS189) | Potency (ATS95) | Potency (C2A) | Potency (CP185) | Potency (CP191) | Potency (CP192) | Potency (CP194) | Potency (CP201) | Potency (CP203) | Potency (CP211) | Potency (CP215) | Potency (CP217) | Potency (CP237) | Potency (CP238) | Potency (CP247) | Potency (CP250)
